Consider 86 sequences from the supplement of paper PMC3334620.

Whole data set: some 33,000 sequences, median “E-score (-0.5 to 0.5)” near -0.036, cut for the highest 2% near 0.37. This is one part of a sample in which the highest values are shown more often than they occur.

This test deals with T1, Yer064c (UniProt P40041).
T1 sequence: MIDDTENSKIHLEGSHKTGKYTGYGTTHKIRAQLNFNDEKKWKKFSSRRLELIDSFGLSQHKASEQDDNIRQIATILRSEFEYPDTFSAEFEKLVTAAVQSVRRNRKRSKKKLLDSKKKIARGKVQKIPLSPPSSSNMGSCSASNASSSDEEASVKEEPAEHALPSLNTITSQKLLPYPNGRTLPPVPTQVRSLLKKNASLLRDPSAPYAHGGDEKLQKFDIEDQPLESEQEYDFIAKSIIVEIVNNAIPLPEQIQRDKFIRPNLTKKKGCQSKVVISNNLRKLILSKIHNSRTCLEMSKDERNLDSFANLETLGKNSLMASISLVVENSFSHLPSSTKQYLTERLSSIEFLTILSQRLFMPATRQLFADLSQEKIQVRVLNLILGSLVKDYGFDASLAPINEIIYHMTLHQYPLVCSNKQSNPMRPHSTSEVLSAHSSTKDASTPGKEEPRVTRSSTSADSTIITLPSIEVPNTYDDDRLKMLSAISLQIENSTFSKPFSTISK
Kind of test: PBM E-score (8-mer binding enrichment) (E-score (-0.5 to 0.5)); higher = stronger / more preferred TF binding. To be noted: protein concentration: 200 nM; construct: GST-full length. The procedure: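 Universal 'all 10-mer' protein binding microarrays (Agilent AMADID 015681) probed with GST-tagged S. cerevisiae TFs (full-length or DBD) made by in vitro transcription/translation (PURExpress), about 100-200 nM. Bound TF was detected with fluorescent anti-GST. Each ungapped 8-mer (which stands for itself and its reverse complement) is scored by the PBM enrichment score (E-score), a modified Wilcoxon-Mann-Whitney statistic from -0.5 to +0.5, computed with the Universal PBM Analysis Suite. Scale: above 0.35 generally sequence-specific binding.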
For the sequence CCCGACTA, the “PBM E-score” value was 0.314.
The same measure for GGACTGAA: 0.109.
To GTCACTCA belongs 0.334.
To GCTCATAC belongs -0.0113; to CATCAGCA, -0.143; to AAGACTCA, 0.48.
On to CAACAGGG, for which the “PBM E-score” value was -0.202.
The same measure for TGGTCACA: 0.103.
To GCCAAAAA belongs 0.0564.
To GTGTTCAA belongs 0.0916; to AGCGAGTA, 0.115; to AGATGTCG, -0.0862.
With ACTATTCA, the “PBM E-score” value came out at 0.106.
The same measure for ACCATACA: -0.0449.
The same measure for CTTGACTC: 0.463.
As to AGTCAATG, the “PBM E-score” value was determined as 0.377.
The same measure for AATCAAGT: 0.268; for CATTCAAA: -0.0755; for ACTCACGG: 0.376.
For GTAATCAC, the “PBM E-score” value amounted to 0.413.
The same measure for CTTTAGTC: 0.416; for CCTCCCCC: -0.224.
As for CACAGTCG, the “PBM E-score” value is 0.203.
The same measure for ACTGACTG: 0.306; for ACGCTATG: -0.064; for GCCAGCAA: -0.238.
The same measure for CGGACTCC: 0.191; for ATAGTCCA: 0.213; for ATAAGTCG: 0.223.
On to AACTATCA, for which the “PBM E-score” value is 0.104.
To CTCCCCGA belongs -0.0625; to ATGATTAC, 0.472; to GTCAATTA, 0.123.
For AGCAGAAA, the “PBM E-score” value came out at -0.0226.
To CAAACGCA belongs -0.0486; to CGACTATA, 0.374; to CGAGACTA, 0.37.
The same measure for AATAGGCT: -0.0339.
To GTAGTCGA belongs 0.263.
Take CCGCTTAC: the “PBM E-score” value is 0.026.
The same measure for GTGGTGGA: -0.14.
Regarding AGTAGCTG, the “PBM E-score” value came to 0.0121.
Consider AGACTCTC, for which the “PBM E-score” value was 0.334.
As to ATACTCAG, the “PBM E-score” value is 0.214.
Regarding ATCAATCG, the “PBM E-score” value is 0.193.
On to AATGTGAC, for which the “PBM E-score” value is 0.203.
The same measure for ACATCATA: 0.107; for ACTCATCA: 0.412.
The same measure for ATGTCTCA: 0.414.
The same measure for AAGTCACC: 0.447; for CAAAAGAG: 0.0455.
For ATAGTAAT, the “PBM E-score” value is 0.291.
To AACTCTAC belongs -0.212; to CCGGCAAG, -0.156.
The same measure for GGTGACGA: -0.0961; for CGGGTAAC: -0.0478; for CGAGGGAA: -0.0997.
With CTTGACTA, the “PBM E-score” value turned out to be 0.435.
The same measure for GGCGACTA: 0.402; for GACGTTCA: -0.12; for CGATAGAC: 0.00233.
The same measure for ATTCAATG: 0.204.
To CGTGATCC belongs -0.251; to CCTTCGTA, -0.15; to AATCATTC, 0.417.
For TACTAAAA, the “PBM E-score” value was determined as -0.00832.
To CCCTCCAA belongs -0.12; to ATGACGTA, 0.0562; to CGCGAGTA, 0.0526.
For the sequence AGGGCGAC, the “PBM E-score” value is -0.0248.
In the case of AATAGAAA, the “PBM E-score” value is -0.119.
To TACTAAGA belongs 0.113; to TACAGTCA, 0.418.
The same measure for GACTCCTC: 0.419; for AAGACTCC: 0.387; for ACCCATAT: 0.216.
Regarding ACTACGAT, the “PBM E-score” value stood at 0.233.
As to ACAGACTC, the “PBM E-score” value was 0.269.
The same measure for TAGTGCGA: -0.0974.
In the case of AGCTGACG, the “PBM E-score” value is -0.134.
The same measure for ACACGACA: 0.106; for ATGCCGAG: -0.0321; for CCGGAGGC: -0.154.
To TAGTCTCA belongs 0.36; to CGAGTCTA, 0.132.
To ACTCACGA belongs 0.388.
